Test results published in PubChem BioAssay (NCATS).
Results filed as inconclusive are left out. Entries that show only a call come without a potency. Calls of active or inactive are those of the source. Calls come from the whole dose curve; as a rule, active = well fitted inhibition curve with a large enough effect; inconclusive = small, poorly fitted or top-dose-only effect; inactive = flat fitted curve, though single readings scatter.

Columns and labels:
Experiment in all cases: qHTS profiling for inhibitors of Plasmodium falciparum proliferation (AID 504749); note: nearly all actives have a fitted effect of over 60% in size
Conditions in all cases: P. falciparum in erythrocytes, SYBR Green DNA, 72 h; series mostly up to 28.7 µM
3D7 = system: 3D7
How it was run: (§1)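 Quantitative HTS: compounds pinned into medium, infected erythrocytes added (0.3% parasitemia, 2.5% hematocrit), 72 h culture at 37 C under 5% CO2. Saponin/Triton lysis with SYBR Green I, overnight RT, then fluorescence read.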

CP185 = system: CP185
How it was run: as §1

CP194 = system: CP194
How it was run: as §1

CP201 = system: CP201
How it was run: as §1

CP238 = system: CP238
How it was run: as §1

CP247 = system: CP247
How it was run: as §1

CP250 = system: CP250
How it was run: as §1

CP262 = system: CP262
How it was run: as §1

CP265 = system: CP265
How it was run: as §1

CP325 = system: CP325
How it was run: as §1

CP329 = system: CP329
How it was run: as §1

CP335 = system: CP335
How it was run: as §1

DIV30 = system: DIV30
How it was run: as §1

Dd2 = system: Dd2
How it was run: as §1

ECU = system: ECU
How it was run: as §1

GB4 = system: GB4
How it was run: as §1

HB3 = system: HB3
How it was run: as §1

P94_40 = system: P94_40
How it was run: as §1

PAD = system: PAD
How it was run: as §1

SC27B = system: SC27B
How it was run: as §1
Potency is the fitted concentration of half-maximal effect.

| Structure (SMILES) | Potency (3D7) | Potency (CP185) | Potency (CP194) | Potency (CP201) | Potency (CP238) | Potency (CP247) | Potency (CP250) | Potency (CP262) | Potency (CP265) | Potency (CP325) | Potency (CP329) | Potency (CP335) | Potency (DIV30) | Potency (Dd2) | Potency (ECU) | Potency (GB4) | Potency (HB3) | Potency (P94_40) | Potency (PAD) | Potency (SC27B) |
| --- | --- | --- | --- | --- | --- | --- | --- | --- | --- | --- | --- | --- | --- | --- | --- | --- | --- | --- | --- | --- |
| C[C@@]12C(=O)OC(=O)[C@]1(C)[C@H]1CC[C@@H]2O1 | 3.16 µM (active) | 2.51 µM (active) | 2.87 µM (active) | 3.61 µM (active) | 2.51 µM (active) | 1.78 µM (active) | 3.16 µM (active) | 3.61 µM (active) | 3.55 µM (active) | 3.61 µM (active) | 2.56 µM (active) | 2.56 µM (active) | 5.73 µM (active) | 4.47 µM (active) | 3.55 µM (active) | 4.05 µM (active) | 3.55 µM (active) | 2.51 µM (active) | 3.98 µM (active) | 2.82 µM (active) |
| C=C1CCC2[C@](C)(CO)C(O)CC[C@]2(C)C1C/C=C1/C(=O)OCC1O (stereo not given in full) | inactive | inactive | inactive | inactive | inactive | 11.2 µM (active) | 12.6 µM (active) | inactive | inactive | inactive | inactive | inactive | inactive | inactive | inactive | inactive | inactive | inactive | inactive | inactive |
| CC(/C=C1\SC(=S)N(CC(=O)O)C1=O)=C\c1ccccc1 | inactive | inactive | inactive | inactive | inactive | inactive | inactive | inactive | inactive | inactive | inactive | inactive | inactive | inactive | inactive | inactive | inactive | inactive | inactive | inactive |
